Data reported in PubChem BioAssay (NCATS).
Records with an inconclusive call do not appear. The source made the active and inactive calls. Unless noted, calls come from the whole dose curve; as a rule, active = well fitted curve in the direction sought with a large enough effect; inconclusive = small, poorly fitted or top-dose-only effect, or another doubt; inactive = no such curve, though single readings can be large; an effect the other way counts as inactive or inconclusive.

Key:
[1] = target: Lysosomal acid glucosylceramidase (Homo sapiens) (UniProt P04062); test: Glucocerebrosidase-p2 (AID 348; in the data active = potency below about 10 µM; note: potency is the fitted concentration of half-maximal effect); settings: purified GBA, blue fluorogenic substrate, 40 min
Chain of Lysosomal acid glucosylceramidase (Homo sapiens) (P04062 whole entry, looked up): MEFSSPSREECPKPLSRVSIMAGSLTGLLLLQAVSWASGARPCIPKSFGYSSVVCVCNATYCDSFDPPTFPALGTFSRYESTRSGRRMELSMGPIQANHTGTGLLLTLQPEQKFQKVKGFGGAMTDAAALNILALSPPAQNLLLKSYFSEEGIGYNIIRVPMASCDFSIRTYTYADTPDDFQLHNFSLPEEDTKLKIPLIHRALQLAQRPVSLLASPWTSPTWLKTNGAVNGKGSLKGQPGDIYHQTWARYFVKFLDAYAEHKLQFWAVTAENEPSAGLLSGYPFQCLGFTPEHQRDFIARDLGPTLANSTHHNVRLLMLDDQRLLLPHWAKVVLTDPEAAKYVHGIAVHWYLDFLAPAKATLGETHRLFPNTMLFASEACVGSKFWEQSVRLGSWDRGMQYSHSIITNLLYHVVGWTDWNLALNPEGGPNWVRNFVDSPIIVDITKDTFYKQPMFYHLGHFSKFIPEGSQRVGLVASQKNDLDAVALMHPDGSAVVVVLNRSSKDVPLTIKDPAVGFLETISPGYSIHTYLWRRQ
Summary of the method: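 Compounds titrated from 0.6 nM upwards against 0.2 nM enzyme in pH 5.9 citric acid/KH2PO4, taurocholate, tween-20; blue fluorogenic substrate 80 uM, 40 min room temperature, stopped and read Ex 365/Em 440 for AC50.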

[2] = target: Cytochrome P450 1A2 (Homo sapiens) (UniProt P05177); test: p450-cyp1a2 (AID 410; calls by dose curve; note: potency is the fitted concentration of half-maximal effect); settings: recombinant CYP1A2, luciferin-ME demethylation, luminescence; series mostly up to 57 µM
Chain of Cytochrome P450 1A2 (Homo sapiens) (P05177 whole entry, looked up): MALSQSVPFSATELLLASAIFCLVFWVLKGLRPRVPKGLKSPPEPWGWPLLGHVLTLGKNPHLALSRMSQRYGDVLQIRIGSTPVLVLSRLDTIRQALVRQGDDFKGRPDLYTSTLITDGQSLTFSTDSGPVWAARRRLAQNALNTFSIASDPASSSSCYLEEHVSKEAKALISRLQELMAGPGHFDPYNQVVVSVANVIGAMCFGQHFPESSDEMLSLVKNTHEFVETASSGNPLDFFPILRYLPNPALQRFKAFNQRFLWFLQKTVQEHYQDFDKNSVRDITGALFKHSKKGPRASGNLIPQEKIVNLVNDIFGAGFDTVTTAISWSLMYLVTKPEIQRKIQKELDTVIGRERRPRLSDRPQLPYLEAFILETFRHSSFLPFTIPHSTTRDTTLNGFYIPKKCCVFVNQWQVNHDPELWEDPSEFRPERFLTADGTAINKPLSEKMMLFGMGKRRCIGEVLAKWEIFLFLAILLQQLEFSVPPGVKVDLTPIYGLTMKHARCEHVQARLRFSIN
Summary of the method: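 Inhibition was calculated relative to 57 uM furafylline (full inhibition). The reaction used human CYP1A2 at 20nM with Luciferin-ME at its Km, 100uM, driven by an NADPH-regenerating system for 60 min at room temperature.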

[3] = NFAT Signaling Pathway (AID 444; active = well fitted curve in either direction with a large enough effect, not every such curve was filed as active;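 note: carbachol stimulus at about its EC50 of 1 µM final; % is set by controls: 0 for no effect and ±100 for the full control effect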); settings: Jurkat NFAT-bla M1, carbachol, beta-lactamase ratio, 5 h; at 7.69 µM (top of the series) unless noted
Summary of the method: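 Jurkat cells carrying an NFAT-driven β-lactamase reporter and co-transfected muscarinic M1 receptor were treated with compound plus carbachol (1 uM final, an EC50 level) for 5 h at 37 °C. CCF4 loading followed for 1 h at RT; 460/530 nm ratio gave %activity.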

[4] = Stat Signaling Pathway (AID 446; active = well fitted curve in either direction with a large enough effect, not every such curve was filed as active;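 note: ME-180 cervical cancer cells given 40 pM IL-6 alongside compound; SIE-controlled beta-lactamase reporter measured as 460/530 nm FRET emission ratio; % is set by controls: 0 for no effect and ±100 for the full control effect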); settings: ME-180 SIE beta-lactamase reporter, IL-6 stimulated, 5 h; at 7.69 µM (top of the series) unless noted
Summary of the method: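 IL-6/STAT signaling read in ME-180 cells via an SIE beta-lactamase reporter. Stimulus was 40 pM IL-6 (its AC50) for 5 hrs, so both activation and inhibition register.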

[5] = target: Glucocorticoid receptor (Homo sapiens) (UniProt P04150); test: GR-EFC Redistribution (AID 451; calls by dose curve; note: potency is the fitted concentration of half-maximal effect); settings: CHO-K1 GR-EFC translocation, beta-gal luminescence, 2 h
Chain of Glucocorticoid receptor (Homo sapiens) (P04150 whole entry, looked up, the tested form may be a part): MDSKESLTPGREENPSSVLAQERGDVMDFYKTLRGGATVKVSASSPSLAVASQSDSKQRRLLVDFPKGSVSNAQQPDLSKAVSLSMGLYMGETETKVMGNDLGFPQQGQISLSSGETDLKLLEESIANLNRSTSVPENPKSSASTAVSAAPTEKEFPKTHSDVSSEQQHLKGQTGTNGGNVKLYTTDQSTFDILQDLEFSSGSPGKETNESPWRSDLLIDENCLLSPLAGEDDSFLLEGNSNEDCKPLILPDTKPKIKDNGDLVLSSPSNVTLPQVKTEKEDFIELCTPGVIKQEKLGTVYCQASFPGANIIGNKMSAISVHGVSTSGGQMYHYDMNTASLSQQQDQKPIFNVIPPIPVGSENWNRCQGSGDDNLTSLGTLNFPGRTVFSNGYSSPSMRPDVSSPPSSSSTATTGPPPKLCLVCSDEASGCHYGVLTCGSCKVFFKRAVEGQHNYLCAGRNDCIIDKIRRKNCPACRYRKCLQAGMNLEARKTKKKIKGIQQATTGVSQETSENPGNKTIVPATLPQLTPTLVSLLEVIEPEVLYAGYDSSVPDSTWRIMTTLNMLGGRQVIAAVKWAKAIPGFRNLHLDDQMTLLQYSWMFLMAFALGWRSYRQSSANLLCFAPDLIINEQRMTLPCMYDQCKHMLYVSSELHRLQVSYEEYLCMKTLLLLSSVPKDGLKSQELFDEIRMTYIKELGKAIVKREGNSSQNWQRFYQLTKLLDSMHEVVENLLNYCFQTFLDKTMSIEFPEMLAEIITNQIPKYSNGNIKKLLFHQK
Summary of the method: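 CHO-K1 cells stably expressing nuclear-localized β-gal enzyme acceptor and GR fused C-terminally to the enzyme donor fragment; ligand-driven nuclear translocation restores β-gal by complementation. Compounds titrated up to 46 uM final, 2 h at 37 °C; luminescence read.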

[6] = target: Mitogen-activated protein kinase 10 (Mus musculus) (UniProt Q61831); test: JNK3 AlphaScreen Assay (AID 530; active = well fitted curve in either direction with a large enough effect, not every such curve was filed as active;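 note: kinase came from lysate of stimulated human HepG2 cells; signal reports phosphorylation of biotinylated GST-cJun 1-79 at Ser73 with 10 µM ATP; % is set by controls: 0 for no effect and ±100 for the full control effect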); settings: JNK3 lysate, c-Jun phosphorylation; series mostly up to 57.1 µM
Summary of the method: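 JNK3 came from HepG2 lysates pre-activated with IL-1beta and TNF-alpha and phosphorylated biotinylated GST-cJun (1-79) at 10 uM ATP, pH 7.6, room temperature. Compounds were titrated. AlphaScreen signal used anti-phospho-cJun (Ser73) antibody.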

[7] = target: 3',5'-cyclic-AMP phosphodiesterase 4B (Homo sapiens) (UniProt Q07343); test: qHTS Assay for Inhibitors of PDE-IV (AID 607; active = well fitted activation curve with a large enough effect in the main read-out, with a control signal flat, not every such curve was filed as active; note: % of control where 0% means no effect); settings: HEK293 ACTOne CNG channel cells, membrane potential fluorescence; series mostly up to 22.9 µM
Chain of 3',5'-cyclic-AMP phosphodiesterase 4B (Homo sapiens) (Q07343 whole entry, looked up): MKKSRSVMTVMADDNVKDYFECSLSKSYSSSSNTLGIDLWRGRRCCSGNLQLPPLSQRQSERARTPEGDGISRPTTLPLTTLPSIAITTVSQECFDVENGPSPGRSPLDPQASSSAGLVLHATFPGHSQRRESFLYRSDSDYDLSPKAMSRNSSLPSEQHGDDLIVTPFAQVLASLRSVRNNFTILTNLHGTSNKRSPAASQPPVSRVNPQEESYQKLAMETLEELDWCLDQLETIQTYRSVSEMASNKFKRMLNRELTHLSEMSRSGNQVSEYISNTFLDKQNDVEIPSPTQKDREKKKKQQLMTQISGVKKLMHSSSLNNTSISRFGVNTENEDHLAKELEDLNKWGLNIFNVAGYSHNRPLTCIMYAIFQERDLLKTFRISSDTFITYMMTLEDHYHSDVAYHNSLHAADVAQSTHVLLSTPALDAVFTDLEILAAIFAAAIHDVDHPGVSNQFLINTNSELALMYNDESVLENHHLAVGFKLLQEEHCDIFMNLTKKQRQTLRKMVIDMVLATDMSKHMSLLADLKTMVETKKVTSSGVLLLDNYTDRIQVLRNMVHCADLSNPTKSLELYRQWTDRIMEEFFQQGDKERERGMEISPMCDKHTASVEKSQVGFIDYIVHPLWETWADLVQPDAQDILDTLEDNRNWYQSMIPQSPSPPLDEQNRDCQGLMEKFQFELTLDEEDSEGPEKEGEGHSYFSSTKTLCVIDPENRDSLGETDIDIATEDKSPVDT
Summary of the method: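 Live HEK293 cells with a modified cyclic nucleotide-gated (CNG) channel report intracellular cAMP via membrane-potential dye fluorescence (ex 535/em 590 nm). Endogenous PDE-IV was targeted. Compounds were tested at up to 22.9 uM final; RO 20-1724 100 uM served as control.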

[8] = target: Cytochrome P450 3A4 (Homo sapiens) (UniProt P08684); test: qHTS Assay for Activators of Cytochrome P450 3A4 (AID 885); settings: recombinant CYP3A4, Luciferin-PPXE luminescence, 60 min; series mostly up to 57.1 µM; note: nearly all actives have a fitted effect of over 65% in size
Chain of Cytochrome P450 3A4 (Homo sapiens) (P08684 whole entry, looked up): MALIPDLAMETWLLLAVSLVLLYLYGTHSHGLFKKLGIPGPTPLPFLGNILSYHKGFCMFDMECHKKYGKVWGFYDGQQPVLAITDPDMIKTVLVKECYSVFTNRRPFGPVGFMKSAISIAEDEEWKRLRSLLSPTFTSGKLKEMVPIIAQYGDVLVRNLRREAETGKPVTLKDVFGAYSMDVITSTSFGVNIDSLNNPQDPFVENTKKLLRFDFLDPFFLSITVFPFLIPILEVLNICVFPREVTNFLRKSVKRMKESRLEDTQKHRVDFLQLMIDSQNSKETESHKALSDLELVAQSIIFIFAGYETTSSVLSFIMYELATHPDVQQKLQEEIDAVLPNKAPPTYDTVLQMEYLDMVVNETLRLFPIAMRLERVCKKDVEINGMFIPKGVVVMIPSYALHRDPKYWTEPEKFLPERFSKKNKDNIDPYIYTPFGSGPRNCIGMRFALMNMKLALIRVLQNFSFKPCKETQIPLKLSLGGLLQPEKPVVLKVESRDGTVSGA
Summary of the method: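 Quantitative HTS format: compounds preincubated with 20nM human CYP3A4 and Luciferin-PPXE substrate at KM, reaction started by NADPH regeneration, stopped after 60 min, luciferase luminescence read 20 min later.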

[9] = qHTS Assay for Lipid Storage Modulators (AID 1519; calls by dose curve); settings: Drosophila S3 cells, BODIPY lipid droplet/cell ratio, laser cytometry, cells loaded with oleic acid; for activity change, negative = inhibition: at 57.5 µM (top of the series)
Summary of the method: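 Cells seeded at 5,000 per well were treated with compounds over a concentration series and loaded with oleic acid (400 uM, as added). Lipid droplet fluorescence (488 nm excitation, 500-530 nm channel) was read by laser-scanning cytometry and normalized to 20 uM Triacsin C.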

[10] = target: Dual specificity protein kinase CLK4 (Homo sapiens) (UniProt Q9HAZ1); test: qHTS Assay for Inhibitors of CDC-like Kinase 4 (Kinase-Glo Assay) (AID 1770); settings: recombinant Clk4, Kinase-Glo ATP depletion luminescence; series mostly up to 66.7 µM; note: nearly all actives have a fitted effect of over 65% in size; note: potency is the fitted concentration of half-maximal effect
Chain of Dual specificity protein kinase CLK4 (Homo sapiens) (Q9HAZ1 whole entry, looked up): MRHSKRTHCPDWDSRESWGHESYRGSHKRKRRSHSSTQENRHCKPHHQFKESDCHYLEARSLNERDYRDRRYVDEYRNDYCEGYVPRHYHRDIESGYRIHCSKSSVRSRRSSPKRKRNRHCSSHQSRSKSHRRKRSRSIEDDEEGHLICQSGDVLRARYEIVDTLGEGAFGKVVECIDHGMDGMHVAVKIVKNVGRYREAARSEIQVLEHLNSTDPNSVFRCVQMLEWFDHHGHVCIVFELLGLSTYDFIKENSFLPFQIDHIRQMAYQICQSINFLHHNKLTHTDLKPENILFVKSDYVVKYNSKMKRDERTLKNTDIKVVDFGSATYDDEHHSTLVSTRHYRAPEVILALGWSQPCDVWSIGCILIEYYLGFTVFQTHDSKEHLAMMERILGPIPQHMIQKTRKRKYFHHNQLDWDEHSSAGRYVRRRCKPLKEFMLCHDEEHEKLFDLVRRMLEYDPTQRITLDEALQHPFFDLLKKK
Summary of the method: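 Luminescent ATP-depletion read-out (Kinase-Glo) after 4.5 h room-temperature reaction of Clk4 (25 nM final) with RS peptide (100 uM) and ATP (1 uM), pH 7.5 Tris buffer with MgCl2 and DTT.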

[11] = target: Dual specificity protein kinase CLK4 (Homo sapiens) (UniProt Q9HAZ1); test: qHTS Assay for Inhibitors of CDC-like Kinase 4 (ADP-Glo Assay) (AID 1771); settings: recombinant CLK4, ADP-Glo luminescence; series mostly up to 80 µM; note: nearly all actives have a fitted effect of over 70% in size; note: potency is the fitted concentration of half-maximal effect
Summary of the method: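 Kinase reaction: Clk4 at 25 nM, RS repeat peptide substrate at 100 uM, ATP at 1 uM, 1 hr, room temperature. Product ADP detected as luciferase signal via ADP-Glo.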

[12] = target: Dual specificity protein kinase CLK4 (Homo sapiens) (UniProt Q9HAZ1); test: qHTS Assay for Inhibitors of CDC-like Kinase 4 (ADP-FP Assay) (AID 1795); settings: Transcreener ADP fluorescence polarization; series mostly up to 50 µM; note: nearly all actives have a fitted effect of over 60% in size; note: potency is the fitted concentration of half-maximal effect
Summary of the method: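 Kinase activity was measured as ADP production using Transcreener orange tracer (4 nM) and ADP antibody (1 ug/mL) fluorescence polarization, with ADP calculated from a calibration curve. The 1 h reaction contained 6.25 nM Clk4, 1 uM ATP and 100 uM RS peptide at pH 7.5 with Mg2+.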

[13] = target: Ubiquitin carboxyl-terminal hydrolase 1 (Homo sapiens) (UniProt O94782); test: Inhibitors of USP1/UAF1: Pilot qHTS (AID 504865); settings: purified USP1/UAF1, Ub-rhodamine cleavage fluorescence; series mostly up to 54.9 µM;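 note: rhodamine fluorescence freed from ubiquitin-rhodamine substrate followed over time; top concentration of the series differs between compounds; % is set by controls: 0 for no effect and ±100 for the full control effect; nearly all actives have a fitted effect of over 35% in size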
Chain of Ubiquitin carboxyl-terminal hydrolase 1 (Homo sapiens) (O94782 whole entry, looked up): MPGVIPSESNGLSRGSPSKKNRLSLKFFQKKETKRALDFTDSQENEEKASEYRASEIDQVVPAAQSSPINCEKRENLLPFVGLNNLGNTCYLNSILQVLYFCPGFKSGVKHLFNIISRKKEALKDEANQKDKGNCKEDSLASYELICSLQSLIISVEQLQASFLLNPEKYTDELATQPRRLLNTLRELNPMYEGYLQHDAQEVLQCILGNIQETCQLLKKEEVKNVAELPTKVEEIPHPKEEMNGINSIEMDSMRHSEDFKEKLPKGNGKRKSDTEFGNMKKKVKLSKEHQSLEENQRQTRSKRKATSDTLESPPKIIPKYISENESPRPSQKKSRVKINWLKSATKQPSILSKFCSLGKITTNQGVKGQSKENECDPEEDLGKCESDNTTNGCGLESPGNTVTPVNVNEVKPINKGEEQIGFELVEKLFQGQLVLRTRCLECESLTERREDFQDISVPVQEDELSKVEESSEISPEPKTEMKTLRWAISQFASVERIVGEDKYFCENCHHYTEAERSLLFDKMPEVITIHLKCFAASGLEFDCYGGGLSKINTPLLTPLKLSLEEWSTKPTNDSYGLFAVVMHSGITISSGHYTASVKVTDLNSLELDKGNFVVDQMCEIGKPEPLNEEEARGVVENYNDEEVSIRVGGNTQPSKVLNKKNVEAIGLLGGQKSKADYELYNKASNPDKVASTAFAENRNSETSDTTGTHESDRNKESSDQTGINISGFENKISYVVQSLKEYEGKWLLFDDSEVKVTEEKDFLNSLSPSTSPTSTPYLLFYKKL
Summary of the method: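 Deubiquitinase activity followed as kinetic rhodamine fluorescence release from 150 nM Ub-Rho. 1 nM USP1/UAF1 with compound, after 15 min room-temperature preincubation, in HEPES pH 7.8 buffer containing TCEP, EDTA, BSA and Tween-20.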

[14] = Primary qHTS for small molecule stabilizers of the endoplasmic reticulum resident proteome: Secreted ER Calcium Modulated Protein (SERCaMP) assay (AID 1508630); settings: SH-SY5Y GLuc-SERCaMP (Gaussia luciferase released on ER calcium loss) secretion, thapsigargin, luminescence; series mostly up to 38.4 µM; note: % is set by controls: 0 for no effect and ±100 for the full control effect
Summary of the method: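 GLuc-SERCaMP-expressing SH-SY5Y cells, pretreated 16 h with compound, are challenged with thapsigargin to empty ER calcium stores; after 4 h, coelenterazine is added directly to the medium and luminescence is imaged.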

[15] = AP1 Signaling Pathway (AID 357; active = well fitted curve in either direction with a large enough effect, not every such curve was filed as active); settings: ME-180 AP-1-bla reporter, EGF-induced, beta-lactamase ratio, 5 h; at 7.69 µM (top of the series) unless noted
Summary of the method: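 Titration-series screen for positive or negative modulators of EC50 EGF-induced signaling in ME-180 cells carrying an AP-1-driven beta-lactamase reporter. After 5 hours at 37 degrees Celsius, CCF4 460nm/530nm emission ratio gave %Activity; AC50 values derived.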

[16] = target: Glucocorticoid receptor (Homo sapiens) (UniProt P04150); test: GR-GFP Redistribution (AID 450;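 active = compounds whose dose series gives a full or clear partial fitted curve of increased nuclear translocation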; note: potency is the fitted concentration of half-maximal effect); settings: U2OS GR-GFP nuclear translocation, laser cytometry, 2 h
[17] = qHTS Assay for Identification of Small Molecule Agonists for Hypoxia Response Element Signaling Pathway (AID 914; active = well fitted activation curve with a large enough effect in the signal ratio, with a control signal flat, not every such curve was filed as active; the % refers to the signal ratio; note: % of control where 0% means no effect); settings: ME-180 (cervical carcinoma) HRE-bla reporter, beta-lactamase ratio, CoCl2, 17 h; activation: stronger effect = higher value
Summary of the method: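 In Opti-MEM containing 0.5% dialyzed FBS and 10 mM HEPES, ME-180 HRE-bla cells received a compound titration and EC50 CoCl2. They were incubated 17 hours, then CCF4-loaded 2.5 hours at room temperature before ratio reading.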

[18] = target: Cytochrome P450 3A4 (Homo sapiens) (UniProt P08684); test: qHTS Assay for Inhibitors and Substrates of Cytochrome P450 3A4 (AID 884); settings: recombinant CYP3A4, Luciferin-PPXE luminescence; series mostly up to 57.1 µM; note: potency is the fitted concentration of half-maximal effect; nearly all actives have a fitted effect of over 50% in size
Summary of the method: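 20 nM human CYP3A4 with 25 uM Luciferin-PPXE (at KM) in 200 mM KPO4, preincubated 10 min with compound; NADPH regeneration started a 60 min RT reaction. Luciferin detected by luminescence, normalized to 57 uM ketoconazole as full inhibition.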

[19] = measured here: cell count channel max response
[20] = measured here: lipid channel max response

Cc1nc2cncnc2n(C2CC2)c1=O
24%: max response [9, 19]
inactive: Potency [1] > 11.4 µM | activity change, negative = inhibition [3] 2.34% | activity, negative = inhibition [4] -12.1% | Potency [5] > 46 µM | outcome [6] | Potency [7] | Potency [8] | activity change, negative = inhibition [9] 9.2% | Potency [10] | Potency [11] | Potency [12] | Potency [13] | Potency [14]
active: Potency [2] 15.8 µM
34.8%: max response [9, 20]

O=c1cnc2cncnc2n1Cc1ccc(F)cc1
-3.3%: max response [9, 19]
inactive: Potency [1] > 11.4 µM | activity change, negative = inhibition [15] 8.77% | activity change, negative = inhibition [3] -27.6% | activity, negative = inhibition [4] -8.63% | Potency [16] > 9.22 µM | outcome [6] | Potency [8] | activity change, negative = inhibition [9] -2.55% | Potency [10] | Potency [11] | Potency [12] | Potency [14]
-6.15%: max response [9, 20]

CCNc1ncc2nc(-c3ccc(OC)cc3)c(=O)n(C[C@H]3CCCO3)c2n1
0.991%: max response [9, 20]
inactive: Potency [1] > 11.4 µM | activity change, negative = inhibition [15] -5.93% | Potency [16] > 9.22 µM | Potency [5] > 46 µM | outcome [6] | activity change, negative = inhibition [9] -3.19% | Potency [10] | Potency [11] | Potency [12] | Potency [13] | Potency [14]
8.2%: max response [9, 19]

CN1CCN(c2ncc3ncc(=O)n(C4CC4)c3n2)CC1
-12.9%: max response [9, 20]
inactive: Potency [1] > 11.4 µM | activity change, negative = inhibition [15] -15.2% | activity change, negative = inhibition [3] -12.8% | activity, negative = inhibition [4] -9.77% | Potency [5] > 46 µM | outcome [6] | Potency [7] | activity change, negative = inhibition [9] -0.747% | Potency [10] | Potency [11] | Potency [12] | Potency [13] | Potency [14]
-13.5%: max response [9, 19]

O=c1c(-c2cc(F)cc(F)c2)nc2cnc(Nc3ccccc3)nc2n1C[C@H]1CCCO1
17.2%: max response [9, 19]
2.07%: max response [9, 20]
inactive: Potency [1] > 11.4 µM | activity change, negative = inhibition [15] -3.83% | activity change, negative = inhibition [3] -13.7% | Potency [16] > 9.22 µM | Potency [5] > 46 µM | outcome [6] | Potency [7] | activation [17] -17% | activity change, negative = inhibition [9] -10.6% | Potency [10] | Potency [11] | Potency [12] | Potency [14]

c1ccc(CNc2ncnc3ccc(-c4cccnc4)cc23)cc1
inactive: Potency [1] > 11.4 µM | activity, negative = inhibition [4] -1.78% | Potency [16] > 46 µM | Potency [5] > 46 µM | outcome [6] | Potency [8] | activity change, negative = inhibition [9] -2.12% | Potency [13] | Potency [14]
9.68%: max response [9, 20]
14%: max response [9, 19]
active: Potency [2] 0.126 µM | Potency [18] 1.26 µM | Potency [10] 3.16 µM | Potency [11] 3.16 µM | Potency [12] 2.24 µM
